# Laboratory results taken from the antibiotic and cytotoxicity screens of Wong et al. (2023).
# Among all 39,000 compounds or so, about 1,500 (3.8%) were called active. For the sample, actives were picked, then their nearest neighbours and some compounds at random.
# Tested on: HSkMC (human skeletal muscle cells)
# Assay: cytotoxicity call (relative viability < 0.9)
# Details: 10 µM
row,SMILES,cytotoxicity call
1,COc1ccc2c3c(n(c2c1)C)[C@@H](CO)N(C[C@]13CCN(CC1)S(=O)(=O)C)C(=O)CN(C)C,inactive
2,Cc1noc(C)c1NC(=O)Nc1ccc2c(c1)C(=O)N([C@@H](C)CO)C[C@H](C)[C@@H](CN(C)C(=O)Nc1cccc3ccccc13)OCCCC[C@@H](C)O2,inactive
3,C[C@H](CO)N1C[C@H](C)[C@H](CN(C)Cc2ccc(Cl)c(Cl)c2)Oc2ccc(NS(=O)(=O)c3ccc(Cl)cc3)cc2C1=O,active
4,CCCCCCOC(=O)N=C(N)c1ccc(NCc2nc3cc(C(=O)N(CCC(=O)OCC)c4ccccn4)ccc3n2C)cc1.CS(=O)(=O)O,inactive
5,C[C@@H]1CN([C@@H](C)CO)C(=O)Cc2cc(NC(=O)NC3CCCCC3)ccc2O[C@@H]1CN(C)Cc1ccc(Cl)c(Cl)c1,inactive
6,Cc1ncc(NC(=O)c2ccc(CN3CCN(C)CC3)c(C(F)(F)F)c2)cc1Nc1nccc(-c2cccnc2)n1,inactive
7,COC(=O)CCc1ccc(OC)cc1O,inactive
8,COc1ccc(S(=O)(=O)Nc2ccc3c(c2)C(=O)N([C@@H](C)CO)C[C@@H](C)[C@H](CN(C)C(=O)Nc2ccc(F)cc2)OCCCC[C@@H](C)O3)cc1,inactive
9,C[C@@H]1CN([C@@H](C)CO)C(=O)c2cc(NC(=O)Nc3ccc(C(F)(F)F)cc3)ccc2O[C@@H]1CN(C)Cc1ccc(C(=O)Nc2ccccc2N)cc1,inactive
10,C[C@@H]1CN([C@@H](C)CO)C(=O)c2cc(NC(=O)Nc3cccc4ccccc34)ccc2O[C@@H](C)CCCCO[C@H]1CN(C)C(=O)Nc1ccc2c(c1)OCO2,inactive
11,COc1ccc([Si](C)(C)[C@H]2[C@H](CC(=O)N3Cc4ccccc4C[C@H]3CO)O[C@@]3(C(=O)N(Cc4cccc(I)c4)c4ccccc43)[C@@H]2C)cc1,inactive
12,Cc1ccc(S(=O)(=O)Nc2ccc3c(c2)C(=O)N([C@@H](C)CO)C[C@H](C)[C@H](CN(C)S(=O)(=O)c2cn(C)cn2)O3)cc1,inactive
13,C[C@@H]1CN([C@@H](C)CO)C(=O)c2cc(C#CC3(O)CCCC3)cnc2O[C@@H]1CN(C)C(=O)CN(C)C,inactive
14,Cc1noc(C)c1S(=O)(=O)N(C)C[C@H]1Oc2ccc(NC(=O)Nc3ccc4c(c3)OCO4)cc2C(=O)N([C@H](C)CO)C[C@@H]1C,inactive
15,C[C@@H]1CN([C@H](C)CO)C(=O)c2cc(NC(=O)CCN3CCOCC3)ccc2O[C@H]1CN(C)S(=O)(=O)c1ccccc1,inactive
16,C[C@@H]1CN([C@H](C)CO)C(=O)c2cccc(NS(=O)(=O)c3ccc(Cl)cc3)c2O[C@H]1CN(C)C(=O)Nc1ccc(C(F)(F)F)cc1,inactive
17,CN1N=C2CCN(C(=O)[C@@H](COCc3ccccc3)NC(=O)C(C)(C)N)C[C@@]2(Cc2ccccc2)C1=O,inactive
18,C[C@@H]1CCCCO[C@H](CN(C)C(=O)NC2CCCCC2)[C@H](C)CN([C@H](C)CO)C(=O)c2cc(NC(=O)Nc3ccc(F)cc3)ccc2O1,inactive
19,COc1ccccc1C(=O)Nc1ccc2c(c1)C(=O)N(C)[C@H]1CC[C@@H](CC(=O)NCc3ccc(Cl)c(Cl)c3)O[C@@H]1CO2,active
20,COc1ccc(CN(C)C[C@@H]2OCCCC[C@H](C)Oc3ccc(NC(=O)NC4CCCCC4)cc3C(=O)N([C@@H](C)CO)C[C@H]2C)cc1,inactive
21,C[C@@H]1CN([C@@H](C)CO)C(=O)c2cccc(NC(=O)Nc3ccc(C(F)(F)F)cc3)c2O[C@H]1CN(C)C(=O)Nc1ccc2c(c1)OCO2,inactive

row,SMILES,cytotoxicity call
1,C[C@H]1CCCCO[C@@H](CN(C)C(=O)Nc2ccc(C(F)(F)F)cc2)[C@@H](C)CN([C@@H](C)CO)C(=O)c2cc(NS(C)(=O)=O)ccc2O1,inactive
2,C[C@H]1CN([C@@H](C)CO)C(=O)c2c(c3ccccc3n2C)-c2ccccc2CO[C@@H]1CN(C)Cc1cccc2c1OCCCO2,inactive
3,Cc1noc(C)c1CC(=O)N1CCCC[C@@H]1CCOc1cccc(CN(C)Cc2cccc3cccnc23)c1,inactive
4,Cc1[nH]c(/C=C2\C(=O)Nc3ccc(S(=O)(=O)Cc4c(Cl)cccc4Cl)cc32)c(C)c1C(=O)N1CCC[C@@H]1CN1CCCC1,active
5,COc1ccc(cc1)CN1C[C@]2(CCN(CC2)Cc2ccccc2OC)c2c([nH]c3cc(ccc23)OC)[C@@H]1CO,inactive
6,CC(C)NC(=O)Nc1ccc2c(c1)C(=O)N([C@@H](C)CO)C[C@@H](C)[C@H](CN(C)S(=O)(=O)c1cn(C)cn1)OCCCC[C@H](C)O2,inactive
7,C[C@@H]1CN([C@H](C)CO)C(=O)c2cc(NS(=O)(=O)c3ccc(F)cc3)ccc2O[C@@H]1CN(C)S(=O)(=O)c1cn(C)cn1,inactive
8,C[C@H](CO)N1C[C@H](C)[C@@H](CN(C)Cc2ccc(Cl)c(Cl)c2)Oc2ccc(NC(=O)Cc3cn(C)c4ccccc34)cc2CC1=O,inactive
9,Cl.Nc1c2c(nc3ccccc13)CCCC2,inactive
10,Cc1noc(C)c1S(=O)(=O)N(C)C[C@@H]1OCCCC[C@@H](C)Oc2ccc(NC(=O)Nc3ccccc3)cc2C(=O)N([C@@H](C)CO)C[C@@H]1C,inactive
11,C[C@@H]1CN([C@@H](C)CO)C(=O)c2c(c3ccccc3n2C)-c2ccccc2CO[C@@H]1CN(C)C(=O)[C@H](C)c1ccccc1,inactive
12,CC(C)c1c(O)ccc2c1CCC1C(C)(C=O)CCCC21C (stereo not drawn),inactive
13,CC(C)NC(=O)Nc1ccc2c(c1)C(=O)N([C@@H](C)CO)C[C@H](C)[C@H](CN(C)Cc1ccc(C(=O)O)cc1)O2,inactive
14,C[C@H]1CN([C@@H](C)CO)C(=O)c2cccc(NC(=O)CCCCCC(=O)Nc3ccccc3N)c2O[C@H]1CN(C)Cc1ccc(-c2ccccc2)cc1,inactive
15,CN1CCN(C(=O)C[C@H]2C=C[C@H](NC(=O)Cc3ccccn3)[C@H](CO)O2)CC1,inactive
16,C[C@H]1CN([C@@H](C)CO)C(=O)c2cc(NC(=O)Nc3ccc4c(c3)OCO4)ccc2O[C@@H]1CN(C)Cc1ccc(C(F)(F)F)cc1,inactive
17,CN1C(=O)c2cc(NC(=O)c3ccc(C(F)(F)F)cc3)ccc2OC[C@@H]2O[C@@H](CC(=O)NC3Cc4ccccc4C3)CC[C@@H]21,inactive
18,COc1ccc(C#Cc2ccc3c(c2)[C@]2(C(=O)N3)[C@H](C(=O)N3CCCCCCC3)[C@H]3C(=O)O[C@H](c4ccccc4)[C@H](c4ccccc4)N3[C@@H]2c2ccc(O)cc2)cc1,inactive
19,CC(C)NC(=O)N(C)C[C@H]1Oc2ccc(NC(=O)CCN3CCOCC3)cc2CC(=O)N([C@@H](C)CO)C[C@@H]1C,inactive
20,C[C@@H]1CN([C@@H](C)CO)C(=O)Cc2cc(NC(=O)Nc3ccc(C(F)(F)F)cc3)ccc2O[C@H]1CN(C)Cc1ccncc1,inactive
21,C[C@@H]1CN([C@@H](C)CO)C(=O)Cc2cc(NC(=O)Nc3ccc(C(F)(F)F)cc3)ccc2O[C@H]1CN(C)Cc1ccc(C(=O)O)cc1,inactive

row,SMILES,cytotoxicity call
1,C[C@@H]1CCCCO[C@H](CN(C)C(=O)Nc2ccc(C(F)(F)F)cc2)[C@H](C)CN([C@H](C)CO)C(=O)c2cc(NS(=O)(=O)c3ccc(Cl)cc3)ccc2O1,inactive
2,C[C@@H]1CCCCO[C@@H](CN(C)C(=O)Nc2cccc3ccccc23)[C@@H](C)CN([C@@H](C)CO)C(=O)c2cc(NC(=O)C3CCCCC3)ccc2O1,active
3,CC(N)(Cc1ccc2c(c1)OCO2)C(=O)O (stereo not drawn),inactive
4,CN1CCC2(CC1)CN(C(=O)CNC(N)=O)CCCN2C,inactive
5,COc1ccccc1-c1cnc2c(c1)C(=O)N([C@@H](C)CO)C[C@H](C)[C@H](CN(C)C(=O)c1cccnc1)O2,inactive
6,Cc1noc(C)c1NC(=O)N(C)C[C@@H]1OCCCC[C@H](C)Oc2ccc(NS(=O)(=O)c3ccc(F)cc3)cc2C(=O)N([C@H](C)CO)C[C@@H]1C,inactive
7,C[C@H]1CN([C@@H](C)CO)C(=O)c2cccc(NC(=O)c3cnccn3)c2O[C@H]1CN(C)Cc1ccncc1,inactive
8,C[C@H]1CN([C@@H](C)CO)C(=O)Cc2cc(NC(=O)Nc3ccc(C(F)(F)F)cc3)ccc2O[C@@H]1CN(C)C(=O)Nc1cccc2ccccc12,inactive
9,O=C1N(Cc2ccccc2)Cc2ccccc2C[C@@]12N=C(c1ccc(OCCCO)cc1)O[C@H]2c1ccccc1,active
10,C[C@H](CO)N1C[C@H](C)[C@H](CN(C)C(=O)Nc2ccnc(N3CCOCC3)c2)OCc2cn(nn2)CCCC1=O,inactive
11,C[C@@H]1CCCCO[C@@H](CN(C)C(=O)Nc2ccccc2)[C@@H](C)CN([C@H](C)CO)C(=O)c2cc(NC(=O)Nc3ccccc3)ccc2O1,inactive
12,Cc1noc(C)c1NC(=O)Nc1ccc2c(c1)C(=O)N([C@@H](C)CO)C[C@H](C)[C@@H](CN(C)C(=O)c1ccccc1)OCCCC[C@@H](C)O2,inactive
13,Cc1noc(C)c1S(=O)(=O)Nc1ccc2c(c1)CC(=O)N([C@@H](C)CO)C[C@@H](C)[C@@H](CN(C)S(=O)(=O)c1cccs1)O2,inactive
14,O=C(C[C@H]1CC[C@@H](NC(=O)c2cccnc2)[C@@H](CO)O1)NCCN1CCCCC1,inactive
15,C[C@H](CO)N1C[C@H](C)[C@H](CN(C)Cc2ccc(Oc3ccccc3)cc2)Oc2ccc(NC(=O)Nc3ccc4c(c3)OCO4)cc2C1=O,inactive
16,CCCC#Cc1cnc2c(c1)C(=O)N([C@H](C)CO)C[C@H](C)[C@H](CN(C)C(=O)c1ccc3c(c1)OCO3)O2,inactive
17,CCN(CC)c1ccnc([C@H]2COCCN2)n1,inactive
18,COc1ccc(S(=O)(=O)Nc2ccc3c(c2)C(=O)N([C@H](C)CO)C[C@@H](C)[C@@H](CN(C)Cc2ccc(-c4ccccc4)cc2)O3)cc1,active
19,CCCCc1oc2ccccc2c1C(=O)c1cc(I)c(OCCN(CC)CC)c(I)c1,active
20,COC1=C(OC)C(=O)C(CCCCCCCCCC[P+](c2ccccc2)(c2ccccc2)c2ccccc2)=C(C)C1=O,active
21,COC(=O)c1ccc(C(=O)OC)nc1,active
